ATXN viability: cell viability loss in ATXN counter-screen; 0.49% of 400,000 active; S2 cells (HEK-293 line with an ATXN2-luciferase reporter) viability, CellTiter-Fluor protease fluorescence, 24 h; Potency, µM (top dose mostly 56.7 µM), usual class: cytotoxic; also: potency is read from the fitted curve at half-maximal effect; nearly all actives have a fitted effect of over 40% in size
ATXN2 expr inh: inhibitors of ATXN2 expression; 0.72% of 360,000 active; HEK-293 ATXN2-luciferase reporter, luminescence, 24 h; Potency, µM (titrated, usually from 57 µM), without a hit: top-dose activity change, negative = inhibition, most hits filed as inhibitors; also: potency is read from the fitted curve at half-maximal effect; % is scaled to controls: 0 for no effect and ±100 for the full control effect; nearly all actives have a fitted effect of over 55% in size
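qHTS (up to 57 uM final) was run with 24 h compound exposure of reporter cells at 37 °C. Each well was multiplexed: SteadyGlo luminescence measured ATXN2-luciferase expression after a fluorogenic Gly-Phe-AFC viability readout (25 uM final).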
D3 antag: D3 dopamine receptor (human) antagonism | P35462 | max response, negative = inhibition, % | AID 652054 | 2.5% of 360,000 active | D3R cells, DiscoveRx beta-arrestin luminescence, antagonist mode; active compounds read low; in the data active = max response below about -50%; inconclusive = no clear call, values can overlap the other calls; also: % is scaled to controls: 0 for no effect and ±100 for the full control effect
Target sequence (P35462 whole entry, looked up): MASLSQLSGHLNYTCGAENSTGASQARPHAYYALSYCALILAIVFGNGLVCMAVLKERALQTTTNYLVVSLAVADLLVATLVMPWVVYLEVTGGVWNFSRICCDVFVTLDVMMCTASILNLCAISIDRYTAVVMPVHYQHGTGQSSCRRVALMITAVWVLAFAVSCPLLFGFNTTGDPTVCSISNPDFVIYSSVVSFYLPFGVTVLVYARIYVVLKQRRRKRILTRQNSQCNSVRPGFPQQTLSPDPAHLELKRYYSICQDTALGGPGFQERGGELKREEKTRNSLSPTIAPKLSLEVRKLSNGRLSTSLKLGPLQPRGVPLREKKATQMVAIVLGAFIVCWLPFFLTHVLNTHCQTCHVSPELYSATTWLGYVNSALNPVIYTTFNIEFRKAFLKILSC
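Cells plated overnight at 1500 cells/well, then exposed to library compounds with dopamine controls for 90 minutes at 37 degrees C. DiscoveRx reagent added for 30–60 minutes at room temperature; luminescence read, quantitative HTS format.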
TGFb SMAD3 inh: TGF-b pathway inhibition; Potency, µM (series often up to 46.1 µM), for the others: at the highest dose activity, negative = inhibition, actives largely listed as inhibitors; HepG2 CAGA-GFP TGF-b/SMAD3 reporter, GFP fluorescence, 18 h; TGF-beta stimulated, 500 pg/mL final; 1.2% of 410,000 active; also: potency is read from the fitted curve at half-maximal effect; % is scaled to controls: 0 for no effect and ±100 for the full control effect; nearly all actives have a fitted effect of over 65% in size
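HEPG2 CAGA-GFP cells (1000/well, DMEM with 1% FBS) were pre-incubated 2 h at 37 degrees C, given compound by pin tool, then stimulated with TGF-beta at 500 pg/mL final for 18 h before per-cell GFP fluorescence imaging.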
DRD3 agonist: agonists of human D3 dopamine receptor; max activation, %; 0.58% of 410,000 active; AID 652048; D3R DiscoveRx beta-arrestin cells, luminescence, 90 min; in the data active = max activation above about 30%; also: 0% is about no effect
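Agonist mode: compounds and dopamine controls were applied to plated cells for 90 min at 37 degrees C after an overnight attachment at 1500 cells/well. Luminescent read-out followed 30 - 60 minutes at room temperature with DiscoveRx detection reagent.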
HepG2 viability: kills HepG2 cells in TGF-b inhibitor counter-screen. HepG2 CAGA-GFP viability, ATP luminescence, 18 h. Potency, µM (doses to about 46.1 µM), inactives show top-dose activity change, negative = cytotoxicity, actives largely listed as cytotoxic. 0.76% of 410,000 active. AID 588856; also: potency is read from the fitted curve at half-maximal effect
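CellTiter-Glo luminescence gave cytotoxicity after 18 hours at 37 degrees C. The cells were HepG2 CAGA-GFP in 1% FBS DMEM, stimulated with 500 pg/mL TGF-beta after compound addition. %Activity was normalised to no-cell wells (complete cell-killing) and DMSO (no toxicity), and curves were fitted and classified.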
Starred values were filed as active, the others as inactive; i = inactive; ? = inconclusive; nt = no result shown; ! = not confirmed by another sample; [ ] = dose if it differs, or a comment. Only some compounds are listed: those with a hit (about 4.8% of all), similar ones and a draw of the others. Unless noted, calls follow the shape of the dose curve; as a rule, active = well fitted curve in the direction sought with a large enough effect; inconclusive = small, poorly fitted or top-dose-only effect, or another doubt; inactive = no such curve, though single readings can be large; an effect the other way counts as inactive or inconclusive.

SMILES	ATXN viability	ATXN2 expr inh	D3 antag	TGFb SMAD3 inh	DRD3 agonist	HepG2 viability
CCOC(=O)C1(C)CCN1C(=O)c1cccc(Cl)c1 (stereo unspecified)	i	-0.5%	0.0	-4.3%	48.5*	-17.2%
FC(F)(F)c1cccc(Sc2nc(-c3ccccc3)nnc2C(F)(F)F)c1	28.2µM*	?	-61.3*	-36.9%	-8.1	-0.4%
Nc1[nH]c(=S)[nH]c(=O)c1N	nt	nt	nt	-14.1%	nt	2.8%
CC1C(=O)N2CCCc3cc(S(=O)(=O)Nc4ccc(Br)cc4F)cc1c32 (stereo unspecified)	nt	nt	nt	-15.7%	15.5	-1.6%
O=C(c1ccccc1)N1CCCC(c2nc3c(nnn3Cc3ccccc3)c(=O)[nH]2)C1 (stereo unspecified)	i	4.4%	?	0.4%	7.7	0.0%
CN(C)CC/C=C1/c2cc(F)ccc2Sc2ccc(Cl)cc21	i	?	-84.3*	?	-14.3	i
N#Cc1cccc(C(c2nnnn2C2CCCC2)N2CCC(Cc3ccccc3)CC2)c1 (stereo unspecified)	i	-9.4%	-4.3	-13.7%	-0.8	-13.0%
Cc1nccn1C[C@@H]1CCc2c(c3ccccc3n2C)C1=O	i	-5.8%	-79.1*	2.1%	-37.6	-4.0%
CN(C)CCCSc1nc2ccccc2s1	i	-10.7%	-81.6*	3.7%	-24.8	-24.7%
Cc1ccc(-c2nc3n(n2)Cc2ccccc2-3)cc1	i	-33.4%	?	-24.0%	-5.1	-54.5%
COC(=O)c1scc(-c2ccc(C)cc2)c1S(=O)(=O)N1CCN(c2cccc(OC)c2)CC1	i	-9.1%	nt	?	-14.2	-21.9%
CCOC(=O)Cc1csc(NC(=S)NC(=O)CC(C)C)n1	i	1.0%	-10.8	-11.8%	0.3	1.5%
CCc1ccc(NS(=O)(=O)c2cc(-c3cnc(C4CC4)o3)ccc2C)cc1	?	?	nt	?	-18.6	-98.1%
COCCCNC(=O)c1c(NC(=O)Cc2coc3c(C)c(C)ccc23)sc2c1CCCC2	i	14.3%	nt	2.0%	-11.4	-80.8%
CCCCCCC(=O)N(O)C1CC(=O)N(c2ccc(F)cc2)C1=O (stereo unspecified)	?	1.6%	?	17.8µM*	-26.6	-3.5%
COc1ccc(-c2cccc(NC(=O)c3ccco3)c2)nn1	i	-5.6%	0.0	12.1%	0.5	0.0%
Cc1nnc(N2CCN(Cc3ccccc3)CC2)[nH]c1=O	i	-2.4%	-53.5*	-23.1%	-11.0	-0.7%
Cc1cccc2cc(COC(=O)c3ccccc3)c(=O)[nH]c12	i	5.5%	-51.4*	4.4%	-10.2	9.8%
S=c1[nH]nc(CSc2nc3ccccc3s2)n1Cc1ccccc1	i	-15.1%	?	-1.9%	-4.7	-12.8%
CCCCCc1cc(=O)oc2c(C(CCN3CCCC3)c3ccc(N(C)C)cc3)c(OC)cc(OC)c12 (stereo unspecified)	31.6µM*	?	?	?	-36.1	12.6µM*
COc1ccccc1C(=O)NC(CCSC)C(=O)NCC(c1ccco1)N(C)C (stereo unspecified)	i	-3.1%	-67.1*	?	-5.6	-5.8%
CC(C)(C)c1cc(C(C)(C)C)c(NC(=O)c2c[nH]c3ccccc3c2=O)cc1O	nt	8.0%	nt	nt	nt	nt
Cc1cccc(NC(=O)N2CCC(CN3CCCCCC3)CC2)c1C	nt	nt	nt	-0.1%	-1.3	-33.1%
CC(C)CNc1ncnc2oc(-c3ccco3)c(-c3ccco3)c12	nt	nt	nt	?	nt	-27.7%
COc1ccc(CN2CCCC(CNC(=O)c3ccc(F)cc3)C2)c(C)c1C (stereo unspecified)	i	nt	?	-12.2%	-10.1	7.94µM*
SMILES	ATXN viability	ATXN2 expr inh	D3 antag	TGFb SMAD3 inh	DRD3 agonist	HepG2 viability
CCN(Cc1ccc(NC(C)=O)cc1)CC1CCCN(CCc2cccc(OC)c2)C1 (stereo unspecified)	i	nt	-51.6*	-8.3%	-5.4	-26.6%
COc1ccc(-n2ncc(Cl)c(Cl)c2=O)cc1	3.77µM*	?	-74.4*	?	-6.9	-30.1%
Nc1[nH]c(=S)[nH]c(=O)c1-c1ccccc1	i	-0.1%	-56.3*	13.9%	-1.6	-2.7%
C=CC(=O)Oc1ccc(N2Cc3ccccc3C2=O)cc1	31.6µM*	nt	-64.1*	?	-2.5	-41.9%
COc1cc(CNc2ccc3[nH]c(=O)[nH]c3c2)ccc1OCc1ccccc1F	?	10.4%	28.8	3.4%	8.3	-2.1%
COc1cc(/C=N/Nc2nc(N3CCCC3)nc(N3CCCC3)n2)ccc1O	i	1.3%	33.7	-1.9%	-0.4	-17.8%
CC(C)Cc1ccc(C(C)C(N)=Nc2ccc(O)cc2)cc1 (stereo unspecified)	i	?	-16.6	?	-6.5	15.8µM*
CCOc1ccc(NC(=O)NCc2ccc3c(c2)CCN3C(C)=O)cc1	i	-8.8%	nt	-1.3%	-18.6	-6.2%
Nc1c(C(=O)Nc2ccccc2)sc2nc3c(c(-c4ccco4)c12)CCC3	i	110.8%	-60.5*	-4.9%	6.9	-54.7%
CCN1CC2([N+](=O)[O-])C=CC(=O)C([N+](=O)[O-])(C1)C2CC(=O)c1ccccc1 (stereo unspecified)	i	-10.6%	-67.8*	-10.3%	1.0	0.1%
CCN1c2ccccc2N(C)C1(C)c1ccccc1 (stereo unspecified)	i	17.8µM*	-0.4	8.91µM*	-8.7	-101.9%
Cc1ccc(C)c(CN2C(=O)c3ccccc3S(=O)c3ccc(C(=O)N4CCN(c5cccc(Cl)c5)CC4)cc32)c1 (stereo unspecified)	i	-0.7%	nt	?	-2.7	-25.9%
CCCCCOc1ccc(Br)cc1/C(C)=N/NC1=NCCN1	?	?	?	?	-6.6	-51.0%
CCCCCNC(=O)C1CCC(Cn2c(=O)c3sccc3n(CC)c2=O)CC1 (stereo unspecified)	i	-0.6%	nt	-0.9%	-16.8	-24.8%
COc1ccc(-c2cc(C(=O)N3CCN(c4ccccn4)CC3)c3ccccc3n2)cc1	?	-35.2%	17.5	?	33.3*	-31.0%
CCCNC(=O)C(Cc1cccc(Cl)c1)NC(=O)c1ccc(C#N)cc1 (stereo unspecified)	i	4.7%	9.9	-3.2%	-1.5	-1.6%
O=C(/C=C/c1ccc(Cl)cc1Cl)NC(=S)Nc1ccc(CN2CCOCC2)cc1	i	-21.9%	-82.8*	?	-29.5	-43.1%
CN(C)C1(CN=Cc2cc(Cl)cc([N+](=O)[O-])c2O)CCCCC1	i	-12.0%	-68.0*	-1.9%	-7.3	-1.0%
Cc1cccc(C)c1C(OCCN(C)C)C1CCCCC1 (stereo unspecified)	i	-6.8%	-89.3*	6.1%	16.5	-21.3%
CN1CCN(C(c2ccc(Cl)cc2)c2cc(Cl)c3cccnc3c2O)CC1 (stereo unspecified)	?	?	-98.5*	?	-22.3	25.1µM*
CCOC(=O)c1ccc(N2C(=O)c3n[nH]c(-c4ccco4)c3C2c2cccc(OC)c2)cc1 (stereo unspecified)	?	?	nt	4.47µM*	-5.9	-72.7%
CC(C)c1ccc2c(c1)CCC1C(C)(CN)CCCC21C (stereo unspecified)	nt	35.5µM*	45.5	?	8.1	11.2µM*
O=C(NCc1ccc(Cl)cc1)C1CCN(S(=O)(=O)Cc2ccccc2)CC1	?	-3.8%	nt	-3.7%	0.4	-0.1%
O=c1c2c(nc3c(-c4ccccc4)c[nH]n13)CCC2	i	-19.9%	-13.3	-36.4%	-7.3	-20.0%

Source: PubChem BioAssay (National Center for Advancing Translational Sciences (NCATS))
